# PubChem BioAssay
# Active and inactive are the calls of the source.
# How the values were obtained:
# [1] = tested on: Plasmodium falciparum Sir2 (PF13_0152, Sir2A); experiment: pfSir2 binders on small-molecule microarrays, primary screen, biochemical, small-molecule microarray, 635 nm fluorescence (AID 1098); settings: small-molecule microarray binding, fluorescence 635 nm; higher = more signal;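 note: score merges spot fluorescence intensity with its signal-to-noise ratio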
# [2] = small-molecule microarray binders of probe aDKK1, primary screen, biochemical, biotinylated probe, 635/667 nm fluorescence (AID 1099); settings: higher = more signal;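 note: score merges 667nm spot fluorescence with signal to noise across triplicate slides; reference of the scale not given here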
# [3] = small-molecule microarray binders of probe aCHRDL2, primary screen, biochemical, biotinylated probe, 635/667 nm fluorescence (AID 1100); settings: higher = more signal
# [4] = splicing luciferase reporter signal modulators, primary screen, spliceosome inhibition project, cell-based, HEK293, splice +/- reporter (AID 1101); settings: luminescence, 24 h, higher = more signal, called active from +8 up or from −8 down;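 note: HEK293 cells carrying a splicing-competent luciferase reporter gene; test concentration not given here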
# [5] = target: Fibroblast growth factor 10 (Homo sapiens) (UniProt O15520); experiment: FGF10 binders on small-molecule microarrays, primary screen, biochemical, small-molecule microarray, 635 nm fluorescence (AID 1102); settings: FGF10 binding, fluorescence 635 nm, higher = more signal
# [6] = tested on: glycogen synthase kinase-3 (GSK3A per assay name; protocol says GSK3B); experiment: GSK3 binders on small-molecule microarrays, primary screen, biochemical, small-molecule microarray, 635 nm fluorescence, GSK3A (AID 1103); settings: small-molecule microarray binding, fluorescence 635 nm; higher = more signal; note: the record names both GSK3A and GSK3B
# [7] = target: Epidermal growth factor receptor (Homo sapiens) (UniProt P00533); experiment: EGFR binders on small-molecule microarrays, primary screen, biochemical, small-molecule microarray, 635 nm fluorescence (AID 1104); settings: EGFR binding, higher = more signal;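 note: score merges 667 nm emission intensity with spot signal to noise over triplicate slides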
# [8] = target: Follistatin-related protein 3 (Homo sapiens) (UniProt O95633); experiment: FSTL3 binders on small-molecule microarrays, primary screen, biochemical, small-molecule microarray, 635 nm fluorescence (AID 1105); settings: FSTL3 binding, higher = more signal;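 note: score merges emission near 667 nm and signal to noise per printed spot across three slides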
# [9] = target: Dickkopf-related protein 1 (Homo sapiens) (UniProt O94907); experiment: DKK1 binders on small-molecule microarrays, primary screen, biochemical, small-molecule microarray, 635 nm fluorescence scan (AID 1106); settings: DKK1 binding, higher = more signal;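 note: score merges emission near 667 nm with signal to noise over three replicate slides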
# [10] = tested on: Inhibin beta A chain (activin A); experiment: INHBA (activin A) binders on microarrays, primary screen, biochemical, small-molecule microarray, 635 nm fluorescence scan (AID 1107); settings: small-molecule microarray binding, higher = more signal;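 note: mouse activin A protein probed at 4.33 µg/mL on printed slides; score merges bound-protein fluorescence near 667 nm with spot signal-to-noise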
# Sequence of Fibroblast growth factor 10 (Homo sapiens) (O15520 whole entry, looked up): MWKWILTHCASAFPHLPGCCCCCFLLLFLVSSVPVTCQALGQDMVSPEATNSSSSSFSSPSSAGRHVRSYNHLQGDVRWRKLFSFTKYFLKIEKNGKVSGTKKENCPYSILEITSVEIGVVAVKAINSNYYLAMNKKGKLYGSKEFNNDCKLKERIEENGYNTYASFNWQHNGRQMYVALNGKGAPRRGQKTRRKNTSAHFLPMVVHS
# Sequence of Epidermal growth factor receptor (Homo sapiens) (P00533 whole entry, looked up): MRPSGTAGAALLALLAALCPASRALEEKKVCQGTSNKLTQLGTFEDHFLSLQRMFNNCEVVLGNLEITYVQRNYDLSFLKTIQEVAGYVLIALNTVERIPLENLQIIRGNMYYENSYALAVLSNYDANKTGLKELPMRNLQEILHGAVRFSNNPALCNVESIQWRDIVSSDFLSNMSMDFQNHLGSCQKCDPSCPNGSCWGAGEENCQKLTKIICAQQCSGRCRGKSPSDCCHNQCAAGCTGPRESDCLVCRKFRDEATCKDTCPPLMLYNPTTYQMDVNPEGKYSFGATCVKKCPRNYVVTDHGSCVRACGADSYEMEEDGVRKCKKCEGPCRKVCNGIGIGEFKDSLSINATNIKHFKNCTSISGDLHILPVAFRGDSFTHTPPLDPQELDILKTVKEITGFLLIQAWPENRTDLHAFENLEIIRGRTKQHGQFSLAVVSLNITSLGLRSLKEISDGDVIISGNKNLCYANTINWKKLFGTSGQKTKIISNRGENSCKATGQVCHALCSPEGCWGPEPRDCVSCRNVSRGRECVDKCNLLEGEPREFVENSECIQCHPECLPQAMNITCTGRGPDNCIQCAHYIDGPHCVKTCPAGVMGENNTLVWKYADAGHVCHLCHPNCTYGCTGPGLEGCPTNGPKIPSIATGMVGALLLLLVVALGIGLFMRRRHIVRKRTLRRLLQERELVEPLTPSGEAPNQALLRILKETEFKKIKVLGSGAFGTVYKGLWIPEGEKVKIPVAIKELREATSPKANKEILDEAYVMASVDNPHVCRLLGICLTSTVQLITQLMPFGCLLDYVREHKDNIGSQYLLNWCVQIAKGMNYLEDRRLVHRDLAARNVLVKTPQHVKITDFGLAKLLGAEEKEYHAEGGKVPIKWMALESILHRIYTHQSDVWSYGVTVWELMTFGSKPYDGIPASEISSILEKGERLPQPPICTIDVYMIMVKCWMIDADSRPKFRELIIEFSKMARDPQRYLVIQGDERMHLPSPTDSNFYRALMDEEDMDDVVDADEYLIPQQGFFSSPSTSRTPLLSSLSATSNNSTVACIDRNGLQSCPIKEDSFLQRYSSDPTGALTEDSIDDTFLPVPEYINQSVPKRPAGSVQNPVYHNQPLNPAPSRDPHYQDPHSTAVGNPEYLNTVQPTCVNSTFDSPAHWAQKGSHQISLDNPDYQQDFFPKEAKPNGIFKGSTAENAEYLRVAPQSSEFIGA
# Sequence of Dickkopf-related protein 1 (Homo sapiens) (O94907 whole entry, looked up): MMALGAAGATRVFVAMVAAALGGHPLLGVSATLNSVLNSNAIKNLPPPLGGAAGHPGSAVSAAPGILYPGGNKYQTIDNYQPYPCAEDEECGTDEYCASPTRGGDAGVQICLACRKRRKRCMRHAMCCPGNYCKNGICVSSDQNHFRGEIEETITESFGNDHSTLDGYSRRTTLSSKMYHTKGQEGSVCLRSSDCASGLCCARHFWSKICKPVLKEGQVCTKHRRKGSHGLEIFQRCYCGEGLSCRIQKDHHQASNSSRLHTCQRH
# Sequence of Follistatin-related protein 3 (Homo sapiens) (O95633 whole entry, looked up): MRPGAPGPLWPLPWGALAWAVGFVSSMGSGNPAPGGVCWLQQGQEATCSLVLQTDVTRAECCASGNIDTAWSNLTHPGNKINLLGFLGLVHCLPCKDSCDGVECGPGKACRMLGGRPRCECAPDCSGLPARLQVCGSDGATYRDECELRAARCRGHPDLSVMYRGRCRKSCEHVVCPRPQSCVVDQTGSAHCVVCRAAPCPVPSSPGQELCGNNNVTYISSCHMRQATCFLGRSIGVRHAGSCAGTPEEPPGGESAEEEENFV
Structure (SMILES),composite z-score [1],composite z-score [2],composite z-score [3],z-score [4],composite z-score [5],composite z-score [6],composite z-score [7],composite z-score [8],composite z-score [9],composite z-score [10]
CCOC(=O)C[C@H]1[C@H](OC(=O)c2cc3ccccc3oc2=O)[C@@H](NC(=O)c2ccc3ccccc3c2)c2cc(OCCCO)ccc2N1C(=O)Cc1ccc(OC)cc1,0.571,-0.0385,-0.0886,-0.239 (inactive),0.576,0.162,0.34,1.18,0.427,0.237
CC(C)OC(=O)CC(=O)CC(O)c1ccc([N+](=O)[O-])cc1 (stereo not given),0.541,0.749,1.14,0.162 (inactive),0.314,0.132,-0.41,0.198,-0.953,0.527
CC(C)CNC(=O)[C@@]1(c2ccc([N+](=O)[O-])cc2)CC(=O)N(C2CCCCC2)[C@@H]1c1ccc(CO)cc1,0.388,0.368,0.453,-0.472 (inactive),0.735,0.484,0.103,0.0017,-0.362,0.517
C=C(COC)/C(=C/C[C@@H](OC(=O)c1ccncc1)c1ccccc1OCCO)c1cc(C(=O)OC)ccc1OC,-0.979,-0.0241,0.445,2.66 (inactive),-0.0528,-0.628,-0.796,-0.354,-0.276,0.845
COC(=O)[C@@]1(Cc2ccccc2)[C@H]2c3cc(C(=O)N4CCCC4)n(CCSCCO)c3C[C@H]2CN1C(=O)c1ccccc1,0.809,1.25,1.2,-0.393 (inactive),0.283,0.954,-0.0631,0.414,-0.78,0.964
COc1ccc([Si](C)(C)[C@H]2[C@H](CCO)O[C@@]3(C(=O)N(Cc4ccccc4)c4ccc(N5CCOC5=O)cc43)[C@@H]2C)cc1,0.821,0.0261,-0.214,-0.711 (inactive),0.977,0.411,0.398,0.277,0.0837,0.212
COCCOC(=O)N1C(=O)[C@@]2(c3cc(C#CCNC(N)=O)ccc31)[C@H](c1ccc(OCCO)cc1)N1[C@H](c3ccccc3)[C@H](c3ccccc3)OC(=O)[C@H]1[C@@H]2C(N)=O,0.826,0.695,0.435,0.928 (inactive),0.748,-0.0886,1.14,0.455,0.204,1.07
CN(C)CCCC[C@@H]1NC(=O)[C@@H]2C[C@H](C(=O)O)[C@H](c3cccc(OCCO)c3)N2C1=O,1.25,-0.336,-0.165,0.0013 (inactive),-0.376,-0.461,-0.277,-0.306,0.333,-0.7
Cc1ccc(S[C@]2(C(=O)NC(C)C)CC(=O)N(C(C)C)[C@@H]2c2ccc(CO)cc2I)cc1,0.476,0.0345,0.706,-0.714 (inactive),-0.101,-0.498,-0.56,0.298,-0.484,0.904
O=C1OCCC=C[C@H]2OC34C=CCN(c5ccc(Cl)cc5)C(=O)[C@H]3N(CCCCCCO)C(=O)[C@@H]4C12 (stereo not given in full),1.12,-0.0366,0.499,0.189 (inactive),-0.744,-0.359,-1.23,-0.509,-0.712,-0.279
C=C(/C(=C/C[C@@H](OC(C)=O)c1ccc(OCCO)cc1)c1cc(C(=O)OC)ccc1OC)C(C)C,1.28,0.0968,0.0396,0.0641 (inactive),1.08,0.263,-0.461,0.231,0.328,0.59
NC(=O)NCC#Cc1ccc2c(c1)[C@]1(C(=O)N2)[C@H](C(=O)N2CCN(c3ncccn3)CC2)[C@H]2C(=O)O[C@H](c3ccccc3)[C@H](c3ccccc3)N2[C@@H]1c1ccc(OCCO)cc1,0.695,0.23,0.433,-0.245 (inactive),0.766,-0.364,0.669,1.08,0.151,0.926
C=C/C=C/[C@@H]1C(=C)CN([C@@H](Cc2ccccc2)C(=O)OC)[C@H]1[C@@H](O)Cc1ccccc1,0.742,-0.369,-0.186,0.844 (inactive),0.716,0.754,-0.08,0.509,0.473,1.2
CN1C(=O)C2C=CC(C(O)c3cc(C(F)(F)F)cc(C(F)(F)F)c3)N(Nc3ccccc3)C2C1=O (stereo not given),0.395,-0.224,0.0811,1.37 (inactive),0.0307,-0.107,-0.0397,-0.247,-0.887,0.0638
O=C1c2ccccc2[C@](Cc2ccccc2I)(C(=O)NC2CC2)[C@H](c2ccc(CO)cc2)N1Cc1ccccc1C(F)(F)F,1.43,-0.349,0.768,-0.987 (inactive),0.535,-0.265,-0.922,0.32,-0.74,-0.771
COC(=O)[C@@]1(Cc2ccc(F)cc2)[C@H]2c3cc(C(=O)N4CCCC4)n(C)c3C[C@H]2CN1C(=O)c1ccccc1,1.24,0.874,1.22,-2.19 (inactive),0.549,0.128,-0.372,-0.296,-0.856,1.21
C=CCNC(=O)[C@H]1[C@@H]2C(=O)O[C@@H](c3ccccc3)[C@@H](c3ccccc3)N2[C@@H](c2ccc(OCCO)cc2)[C@]12C(=O)N(C(=O)OCCOC)c1ccc(C#Cc3ccc(OC)cc3)cc12,1.28,0.195,-0.0801,-0.957 (inactive),0.866,1.28,0.639,0.749,0.189,0.768
C=CCC(OC(C)=O)[C@@H]1[C@@H](N(Cc2cc3ccccc3o2)C(=O)c2ccc(-c3ccccc3)cc2)c2cc(OCCCO)ccc2N1C(=O)Cc1ccc(OC)cc1 (stereo not given in full),0.104,-0.102,0.0935,-0.762 (inactive),0.247,-0.744,0.0306,0.307,0.063,0.774
C[C@]1(C(=O)O)c2ccccc2C(=O)N(Cc2ccc(OC(F)(F)F)cc2)[C@H]1c1ccc(CO)cc1,0.0634,0.702,1.01,0.524 (inactive),0.0104,-0.502,-0.409,-0.0953,-0.656,0.496
CCOC(=O)C[C@H]1[C@H](OC(=O)c2ccc(-c3ccccc3)cc2)[C@@H](NC(=O)CC(C)C)c2cc(OCCCO)ccc2N1C(=O)c1ccccc1,0.166,0.148,-0.0525,-0.493 (inactive),0.418,-0.106,-0.101,0.648,0.455,0.214
O=C1C2C=CC(C(O)c3cc(C(F)(F)F)cc(C(F)(F)F)c3)N(Nc3ccccc3F)C2C(=O)N1c1ccccc1 (stereo not given),0.99,1.09,1.03,0.537 (inactive),0.223,0.708,-0.855,-0.19,-0.795,0.37
COCCOC(=O)N1C(=O)[C@@]2(c3ccccc31)[C@H](c1ccc(OCCO)cc1)N1[C@H](c3ccccc3)[C@H](c3ccccc3)OC(=O)[C@H]1[C@@H]2C(=O)N1CCCCCCC1,2.35,3.24,1.9,-1.59 (inactive),1.76,1.46,2.03,1.76,2.62,1.89
Cc1ccc(S[C@]2(C(=O)NC(C)C)CC(=O)N(Cc3ccccc3Cl)[C@@H]2c2ccc(CO)cc2)cc1,1.23,0.17,0.865,-0.864 (inactive),-0.465,-0.628,-1.04,-1.2,-1.47,-0.318
CO[C@H]1O[C@H](CO)[C@@H](OC(=O)Nc2ccc(C#N)cc2)[C@@H]2OC(=O)[C@H](Cc3cccc(Br)c3)C/C=C/C[C@@H](Cc3cccc(Br)c3)C(=O)O[C@@H]12,0.717,0.617,0.534,1.5 (inactive),0.788,-0.037,0.223,0.707,0.336,-0.247
O=C(CS)NCCCCCNC(=O)[C@@H]1C[C@@H]2C(=O)N[C@@H](Cc3ccccc3)C(=O)N2[C@@H]1c1cccc(OCCO)c1,1.74,0.0021,0.0402,-0.345 (inactive),1.17,1.32,0.526,0.988,1.25,-0.678
C=CCC(OC(C)=O)[C@@H]1[C@@H](N(Cc2cccc3ccccc23)C(=O)c2ccc(-c3ccccc3)cc2)c2cc(OCCCO)ccc2N1C(=O)c1ccc(-c2ccccc2)cc1 (stereo not given in full),0.122,0.508,0.75,-0.698 (inactive),-0.221,-0.0259,-0.151,0.143,-0.242,0.967
C=CCC(OC(C)=O)[C@@H]1[C@@H](N(Cc2ccc(-c3ccccc3)cc2)C(=O)c2ccc(C)cc2)c2cc(OCCCO)ccc2N1C(=O)Cc1ccc2ccccc2c1 (stereo not given in full),-0.334,-0.199,0.0333,-1.84 (inactive),0.107,-0.197,0.251,-0.274,0.258,0.567
[N-]=[N+]=NCc1ccccc1[C@@H]1OC(c2ccc(OCCCO)cc2)=N[C@]1(Cc1ccccc1N=[N+]=[N-])C(=O)N1CCCCC1,0.785,0.561,0.321,0.327 (inactive),0.548,0.363,0.435,0.491,-0.221,1.29
O=C(O)[C@@H]1C[C@@H]2C(=O)N3CCC[C@H]3C(=O)N2[C@@H]1c1cccc(OCCO)c1,2.07,2.67,1.72,0.0627 (inactive),1.36,1.44,1.41,1.54,1.9,1.98
